Data from PubChem BioAssay.
A number with no mark means an inactive call. For some assays here: Results with a measured potency or affinity are listed apart. Active and inactive are the calls of the source. Unless noted, no rule for the calls is given here.

Columns and labels:
[1] = antimalarial activity against Dd2 strain (AID 2302;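 active = growth inhibition above 50% at the single 2 µM test dose, taken to imply half-maximal potency below 2 µM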;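 also: 0% = DMSO untreated growth and 100% = chloroquine plus artemisinin killed control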); conditions: P. falciparum Dd2 in RBCs, LDH growth readout, 72 h; at 2 µM; hits give high values
[2] = HepG2 cytotoxicity, primary screen, cytotoxicity control for P. falciparum antimalarial project, cell-based, ATP luminescence (AID 2303;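 active = inhibition above 50%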;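 also: 0% = DMSO wells and 100% = digitonin-killed cells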); conditions: HepG2 viability, 24-48 h, at 10 µM, hits give high values
[3] = target: L-lactate dehydrogenase (Plasmodium falciparum (isolate CDC / Honduras)) (UniProt Q27743); test: PfLDH activity inhibition – cell lysate, 3D7 strain, counter-screen for P. falciparum growth inhibition project (AID 2304);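 also: 0% = vehicle and 100% = reference inhibitor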; conditions: P. falciparum 3D7 crude extract, LDH APAD/NBT absorbance; at 2 µM; hits give high values
[4] = inhibition of 3D7 malaria parasite growth – strain 3D7 (AID 2306);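 also: 0% = DMSO wells and 100% = chloroquine plus artemisinin control wells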; conditions: P. falciparum 3D7 erythrocytic growth, LDH absorbance, 72 h; at 2 µM; hits give high values
[5] = target: Calcium-dependent protein kinase 1 (Plasmodium falciparum (isolate 3D7)) (UniProt P62344); test: PfCDPK1 kinase inhibitors, biochemical, TCAMS library (AID 1159585; cut-off not given, nearly all actives have IC50 up to about 0.98 µM;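 also: inhibitors leave more ATP so luminescence rises with inhibition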); conditions: recombinant PfCDPK1, Kinase-Glo ATP depletion luminescence
[6] = target: Plasmodium falciparum protein kinase 6 (PK6, PF3D7_1337100) (UniProt Q8IDW1); test: PfPK6 kinase inhibitors, biochemical, TCAMS library (AID 1159586); conditions: recombinant PfPK6, Kinase-Glo ATP depletion luminescence
[7] = target: Protein kinase 7 (PK7), Plasmodium falciparum 3D7 (PF3D7_0213400) (UniProt Q7YTF7); test: inhibition of Plasmodium PK7 catalytic activity – biochemical, TCAMS antimalarial set, Kinase-Glo luminescence (AID 1159587); conditions: recombinant PfPK7, Kinase-Glo ATP depletion luminescence
[8] = target: Calcium-dependent protein kinase 4 (Plasmodium falciparum (isolate 3D7)) (UniProt Q8IBS5); test: PfCDPK4 kinase inhibitors, biochemical, TCAMS library (AID 1159588; cut-off not given, nearly all actives have IC50 up to about 0.91 µM); conditions: recombinant PfCDPK4, Kinase-Glo ATP depletion luminescence
Chain of Calcium-dependent protein kinase 4 (Plasmodium falciparum (isolate 3D7)) (Q8IBS5 whole entry, looked up): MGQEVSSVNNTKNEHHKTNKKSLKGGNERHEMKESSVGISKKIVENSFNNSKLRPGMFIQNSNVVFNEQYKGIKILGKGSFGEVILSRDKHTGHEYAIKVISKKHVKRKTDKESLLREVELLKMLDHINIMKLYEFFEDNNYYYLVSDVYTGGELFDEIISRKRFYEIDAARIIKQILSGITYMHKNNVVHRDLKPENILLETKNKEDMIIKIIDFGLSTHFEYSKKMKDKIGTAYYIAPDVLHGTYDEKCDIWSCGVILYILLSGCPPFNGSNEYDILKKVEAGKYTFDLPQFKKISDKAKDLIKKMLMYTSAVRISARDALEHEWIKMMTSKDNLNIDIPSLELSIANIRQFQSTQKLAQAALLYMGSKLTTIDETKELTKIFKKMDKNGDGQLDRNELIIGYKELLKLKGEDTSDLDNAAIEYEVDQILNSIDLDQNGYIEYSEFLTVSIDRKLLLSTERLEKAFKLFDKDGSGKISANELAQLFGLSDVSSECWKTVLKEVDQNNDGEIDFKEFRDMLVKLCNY

Chain of L-lactate dehydrogenase (Plasmodium falciparum (isolate CDC / Honduras)) (Q27743 whole entry, looked up): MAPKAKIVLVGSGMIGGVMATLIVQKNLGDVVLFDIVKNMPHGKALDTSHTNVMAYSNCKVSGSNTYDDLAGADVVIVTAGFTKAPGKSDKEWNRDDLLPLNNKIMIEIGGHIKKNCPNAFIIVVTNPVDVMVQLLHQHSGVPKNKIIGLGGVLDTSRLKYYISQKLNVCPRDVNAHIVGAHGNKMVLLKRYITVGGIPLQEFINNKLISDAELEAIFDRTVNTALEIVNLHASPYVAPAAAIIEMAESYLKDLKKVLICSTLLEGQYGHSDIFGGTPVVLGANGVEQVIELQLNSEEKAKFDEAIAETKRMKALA
Chain of Plasmodium falciparum protein kinase 6 (PK6, PF3D7_1337100) (Q8IDW1 1-305): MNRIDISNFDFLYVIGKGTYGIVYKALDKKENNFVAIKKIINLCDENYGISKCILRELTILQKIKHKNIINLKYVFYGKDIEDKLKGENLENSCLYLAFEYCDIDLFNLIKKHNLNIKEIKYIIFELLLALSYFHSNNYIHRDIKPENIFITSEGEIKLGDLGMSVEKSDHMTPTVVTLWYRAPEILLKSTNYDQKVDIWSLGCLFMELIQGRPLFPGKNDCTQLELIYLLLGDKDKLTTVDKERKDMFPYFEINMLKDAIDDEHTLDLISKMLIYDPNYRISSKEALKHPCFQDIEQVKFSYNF
Chain of Protein kinase 7 (PK7), Plasmodium falciparum 3D7 (PF3D7_0213400) (Q7YTF7 1-343): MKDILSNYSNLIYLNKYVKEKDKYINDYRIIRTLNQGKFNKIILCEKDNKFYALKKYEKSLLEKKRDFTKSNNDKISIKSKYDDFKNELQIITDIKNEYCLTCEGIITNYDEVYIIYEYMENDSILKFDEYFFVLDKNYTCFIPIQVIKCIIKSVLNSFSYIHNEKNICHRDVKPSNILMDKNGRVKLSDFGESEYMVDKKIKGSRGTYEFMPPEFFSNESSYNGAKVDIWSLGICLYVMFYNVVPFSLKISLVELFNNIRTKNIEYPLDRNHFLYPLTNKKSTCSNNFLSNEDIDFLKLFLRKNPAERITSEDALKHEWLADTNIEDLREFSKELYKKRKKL
Chain of Calcium-dependent protein kinase 1 (Plasmodium falciparum (isolate 3D7)) (P62344 whole entry, looked up): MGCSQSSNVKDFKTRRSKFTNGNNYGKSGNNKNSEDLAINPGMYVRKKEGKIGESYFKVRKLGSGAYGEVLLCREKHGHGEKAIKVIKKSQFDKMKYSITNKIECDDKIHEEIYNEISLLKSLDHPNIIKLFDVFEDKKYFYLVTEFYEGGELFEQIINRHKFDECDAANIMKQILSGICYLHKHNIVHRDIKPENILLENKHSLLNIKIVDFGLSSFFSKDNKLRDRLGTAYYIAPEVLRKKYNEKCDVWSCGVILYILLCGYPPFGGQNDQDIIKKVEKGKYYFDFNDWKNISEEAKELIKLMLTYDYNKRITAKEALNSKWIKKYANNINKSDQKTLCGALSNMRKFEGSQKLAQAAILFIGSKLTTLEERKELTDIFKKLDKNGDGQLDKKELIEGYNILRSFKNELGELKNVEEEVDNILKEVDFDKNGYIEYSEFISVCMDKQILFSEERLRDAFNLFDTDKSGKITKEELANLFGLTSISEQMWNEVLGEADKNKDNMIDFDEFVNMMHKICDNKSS

COc1cc(Nc2ccnc3ccc(C(F)(F)F)cc23)cc(OC)c1OC
growth inhibition [1]: 100% (active)
inhibition [2]: 15%
inhibition [3]: 1%
growth inhibition [4]: 101% (active)
outcome [5]: inactive
outcome [6]: inactive
outcome [7]: inactive
outcome [8]: inactive

CC(CN(C)C)C(=O)Nc1cccc(-c2cccc(-c3nc4ccccc4[nH]3)c2)c1 (stereo unspecified)
growth inhibition [1]: 25%
inhibition [2]: 42%
inhibition [3]: -5%
growth inhibition [4]: 94% (active)
outcome [5]: inactive
outcome [6]: inactive
outcome [7]: inactive
outcome [8]: inactive

O=C(Nc1cccc(-c2ccc(-c3nc4ccc(C(F)(F)F)cc4[nH]3)s2)c1)c1cccnc1
growth inhibition [1]: 99% (active)
inhibition [2]: 74% (active)
inhibition [3]: -3%
growth inhibition [4]: 101% (active)
outcome [5]: inactive
outcome [6]: inactive
outcome [7]: inactive
outcome [8]: inactive

COc1cccc(CNC(=O)[C@H]2CNCCN2C(=O)CCCc2ccccc2)c1
growth inhibition [1]: 95% (active)
inhibition [2]: 56% (active)
inhibition [3]: 2%
growth inhibition [4]: 91% (active)
outcome [5]: inactive
outcome [6]: inactive
outcome [7]: inactive
outcome [8]: inactive

CCNc1cc(C(=O)N[C@@H](Cc2ccccc2)[C@H](O)CNC(C)(C)CCCC(C)C)cc(N2CCCCS2(=O)=O)c1
growth inhibition [1]: 98% (active)
inhibition [2]: 5%
inhibition [3]: 2%
growth inhibition [4]: 98% (active)
outcome [5]: inactive
outcome [6]: inactive
outcome [7]: inactive
outcome [8]: inactive

Nc1nc(N)c2cc(Sc3ccc4ccccc4c3)ccc2n1
growth inhibition [1]: 92% (active)
inhibition [2]: 66% (active)
inhibition [3]: 0%
growth inhibition [4]: 95% (active)
outcome [5]: inactive
outcome [6]: inactive
outcome [7]: inactive
outcome [8]: inactive

O=C(Nc1cccc(C2=NCCCN2)c1)Nc1cccc(C2=NCCCN2)c1
growth inhibition [1]: 70% (active)
inhibition [2]: 5%
inhibition [3]: -6%
growth inhibition [4]: 81% (active)
outcome [5]: inactive
outcome [6]: inactive
outcome [7]: inactive
outcome [8]: inactive

O=C(Nc1ccsc1)Nc1cccc(-c2cccc(-c3nc4ccc(C(F)(F)F)cc4[nH]3)c2)c1
growth inhibition [1]: 101% (active)
inhibition [2]: 76% (active)
inhibition [3]: -7%
growth inhibition [4]: 102% (active)
outcome [5]: inactive
outcome [6]: inactive
outcome [7]: inactive
outcome [8]: inactive

COc1ccccc1-c1csc(C(=O)NC2CCCCN(Cc3ccc(C(C)(C)C)cc3)C2)c1 (stereo unspecified)
growth inhibition [1]: 8%
inhibition [2]: 13%
inhibition [3]: -5%
growth inhibition [4]: 99% (active)
outcome [5]: inactive
outcome [6]: inactive
outcome [7]: inactive
outcome [8]: inactive

O=C(Nc1ccccc1)N1CCC(CN2CCOC(c3ccccc3)(c3ccccc3)C2)CC1
growth inhibition [1]: 98% (active)
inhibition [2]: 10%
inhibition [3]: 2%
growth inhibition [4]: 96% (active)
outcome [5]: inactive
outcome [6]: inactive
outcome [7]: inactive
outcome [8]: inactive

C[C@@H](Oc1cc(-n2cnc3ccc(NC(=O)NC(C)(C)C)cc32)sc1C(N)=O)c1ccccc1Cl
growth inhibition [1]: 97% (active)
inhibition [2]: 28%
inhibition [3]: 1%
growth inhibition [4]: 95% (active)
outcome [5]: inactive
outcome [6]: inactive
outcome [7]: inactive
outcome [8]: inactive

COc1cc(NC(=O)c2sc(-c3ccc(Cl)cc3)cc2NC(=O)c2cccc(N(C)C)c2)ccc1OCCN1CCCC1
growth inhibition [1]: 67% (active)
inhibition [2]: 49%
inhibition [3]: -3%
growth inhibition [4]: 99% (active)
outcome [5]: inactive
outcome [6]: inactive
outcome [7]: inactive
outcome [8]: inactive

Cc1sc(N2CCN(C)CC2)nc1C(=O)Nc1ccc(F)cc1C(F)(F)F
growth inhibition [1]: 63% (active)
inhibition [2]: 7%
inhibition [3]: 4%
growth inhibition [4]: 92% (active)
outcome [5]: inactive
outcome [6]: inactive
outcome [7]: inactive
outcome [8]: inactive

Cc1[nH]c2ccccc2c1C(=O)CSc1nn(-c2ccccc2)c(=S)s1
growth inhibition [1]: 99% (active)
inhibition [2]: -6%
inhibition [3]: -1%
growth inhibition [4]: 100% (active)
outcome [5]: inactive
outcome [6]: inactive
outcome [7]: inactive
outcome [8]: inactive

COc1ccccc1Cc1c(C)nc2nc(N)nc(N)c2c1C
growth inhibition [1]: 2%
inhibition [2]: 69% (active)
inhibition [3]: -3%
growth inhibition [4]: 96% (active)
outcome [5]: inactive
outcome [6]: inactive
outcome [7]: inactive
outcome [8]: inactive

CCOC(=O)c1ccc(NC(=O)Nc2cccc(-c3ccc(-c4nc5ccc(C(F)(F)F)cc5[nH]4)cc3)c2)cc1
growth inhibition [1]: 99% (active)
inhibition [2]: 62% (active)
inhibition [3]: -4%
growth inhibition [4]: 101% (active)
outcome [5]: inactive
outcome [6]: inactive
outcome [7]: inactive
outcome [8]: inactive

CC1CCN(c2nc(C(=O)Nc3ccc(F)cc3C(F)(F)F)c(C(C)C)s2)CC1
growth inhibition [1]: 66% (active)
inhibition [2]: 5%
inhibition [3]: -5%
growth inhibition [4]: 101% (active)
outcome [5]: inactive
outcome [6]: inactive
outcome [7]: inactive
outcome [8]: inactive

COc1ccc2nccc(N3CCCN(CCNCc4ccc5c(n4)NC(=O)CS5)CC3)c2n1
growth inhibition [1]: 10%
inhibition [2]: 8%
inhibition [3]: -2%
growth inhibition [4]: 100% (active)
outcome [5]: inactive
outcome [6]: inactive
outcome [7]: inactive
outcome [8]: inactive

CCN1CCN(CCNc2c3ccccc3nc3ccccc23)CC1
growth inhibition [1]: 8%
inhibition [2]: 45%
inhibition [3]: 0%
growth inhibition [4]: 93% (active)
outcome [5]: inactive
outcome [6]: inactive
outcome [7]: inactive
outcome [8]: inactive

O=C(N[C@@H](Cc1ccccc1)C(=O)NC1CCCCCC1)c1ccc(O)c(-c2cccc(C(F)(F)F)c2)c1
growth inhibition [1]: 70% (active)
inhibition [2]: -10%
inhibition [3]: -1%
growth inhibition [4]: 98% (active)
outcome [5]: inactive
outcome [6]: inactive
outcome [7]: inactive
outcome [8]: inactive

Cc1cccc(C(=O)Nc2ccc(N3CCCN(Cc4cccc(O)c4)CC3)cc2)c1
growth inhibition [1]: 44%
inhibition [2]: 2%
inhibition [3]: -3%
growth inhibition [4]: 92% (active)
outcome [5]: inactive
outcome [6]: inactive
outcome [7]: inactive
outcome [8]: inactive

CCOC(=O)N1NC(=O)N(c2ccccc2)C1(c1ccccc1)c1ccccc1
growth inhibition [1]: 82% (active)
inhibition [2]: 5%
inhibition [3]: 6%
growth inhibition [4]: 96% (active)
outcome [5]: inactive
outcome [6]: inactive
outcome [7]: inactive
outcome [8]: inactive

CSc1nccc(-c2ccc3ccnc(N)c3c2)n1
growth inhibition [1]: 98% (active)
inhibition [2]: 30%
inhibition [3]: 0%
growth inhibition [4]: 101% (active)
outcome [5]: inactive
outcome [6]: inactive
outcome [7]: inactive
outcome [8]: inactive

Clc1ccc(-c2cnc3ccc(NCc4ccncc4)nn23)cc1
growth inhibition [1]: 98% (active)
inhibition [2]: 25%
inhibition [3]: 2%
growth inhibition [4]: 98% (active)
outcome [5]: inactive
outcome [6]: inactive
outcome [7]: inactive
outcome [8]: inactive

CN1CCC(NCc2ccc(-c3ccc(S(=O)(=O)NCc4ccccc4)cc3)cc2)CC1
growth inhibition [1]: 51% (active)
inhibition [2]: 40%
inhibition [3]: 2%
growth inhibition [4]: 99% (active)
outcome [5]: inactive
outcome [6]: inactive
outcome [7]: inactive
outcome [8]: inactive

COc1ccc2nccc(N3CCC(CCNCc4ccc5c(n4)NC(=O)CO5)CC3)c2c1
growth inhibition [1]: 50% (active)
inhibition [2]: 22%
inhibition [3]: -1%
growth inhibition [4]: 101% (active)
outcome [5]: inactive
outcome [6]: inactive
outcome [7]: inactive
outcome [8]: inactive

O=C(/C=C/c1ccc(Cl)c(Cl)c1)NCCCCCN1CCC(NC(=O)Nc2ccc(Cl)c(C(F)(F)F)c2)CC1
growth inhibition [1]: 19%
inhibition [2]: 76% (active)
inhibition [3]: -1%
growth inhibition [4]: 99% (active)
outcome [5]: inactive
outcome [6]: inactive
outcome [7]: inactive
outcome [8]: inactive

O=C(Cc1cnc[nH]1)Nc1cccc(-c2cccc(-c3nc4ccc(F)cc4[nH]3)c2)c1
growth inhibition [1]: 97% (active)
inhibition [2]: 21%
inhibition [3]: 2%
growth inhibition [4]: 101% (active)
outcome [5]: inactive
outcome [6]: inactive
outcome [7]: inactive
outcome [8]: inactive

CC(=O)c1ccc(NC(=O)Nc2ccc(N(C)c3ccnc(NC4CC4)n3)cc2)cc1
growth inhibition [1]: 60% (active)
inhibition [2]: 59% (active)
inhibition [3]: 1%
growth inhibition [4]: 100% (active)
outcome [5]: inactive
outcome [6]: inactive
outcome [7]: inactive
outcome [8]: inactive

COc1cc(OC)cc(-c2nnc(Sc3ccc(C#N)c([N+](=O)[O-])c3)n2C)c1
growth inhibition [1]: 77% (active)
inhibition [2]: 1%
inhibition [3]: 3%
growth inhibition [4]: 95% (active)
outcome [5]: inactive
outcome [6]: inactive
outcome [7]: inactive
outcome [8]: inactive

NC1=NC(c2ccccc2)N(OCc2ccccc2)C(N)=N1 (stereo unspecified)
growth inhibition [1]: 21%
inhibition [2]: 5%
inhibition [3]: -6%
growth inhibition [4]: 96% (active)
outcome [5]: inactive
outcome [6]: inactive
outcome [7]: inactive
outcome [8]: inactive

CC(C)[C@H](NC(=O)c1ccc(O)c(-c2ccc(Cl)c(Cl)c2)c1)C(=O)NCCN(C)C
growth inhibition [1]: 1%
inhibition [2]: -4%
inhibition [3]: -3%
growth inhibition [4]: 92% (active)
outcome [5]: inactive
outcome [6]: inactive
outcome [7]: inactive
outcome [8]: inactive

CCC(C)Oc1ccc(CCCON2C(N)=NC(N)=NC2(C)C)cc1 (stereo unspecified)
growth inhibition [1]: 95% (active)
inhibition [2]: 65% (active)
inhibition [3]: -8%
growth inhibition [4]: 92% (active)
outcome [5]: inactive
outcome [6]: inactive
outcome [7]: inactive
outcome [8]: inactive

NC(=O)c1cccc(Nc2nccc(Nc3ccc(Oc4ccc5ccccc5c4)cc3)n2)c1
growth inhibition [1]: 31%
inhibition [2]: 15%
inhibition [3]: 5%
growth inhibition [4]: 96% (active)
outcome [5]: inactive
outcome [6]: inactive
outcome [7]: inactive
outcome [8]: inactive

CC(=NNC(=S)NC(C)(C)C)c1ccccn1
growth inhibition [1]: 100% (active)
inhibition [2]: 63% (active)
inhibition [3]: -3%
growth inhibition [4]: 99% (active)
outcome [5]: inactive
outcome [6]: inactive
outcome [7]: inactive
outcome [8]: inactive

CNC(=O)c1ccccc1Nc1nc(Nc2cccnc2)ncc1C
growth inhibition [1]: 90% (active)
inhibition [2]: 17%
inhibition [3]: 1%
growth inhibition [4]: 93% (active)
outcome [5]: inactive
outcome [6]: inactive
outcome [7]: inactive
outcome [8]: inactive

O=C(Nc1ccc(Oc2ccccc2)cc1)N[C@@H](Cc1ccc(O)cc1)C(=O)NC1CCN(Cc2ccc(O)c([N+](=O)[O-])c2)C1 (stereo partly specified)
growth inhibition [1]: -3%
inhibition [2]: -3%
inhibition [3]: 2%
growth inhibition [4]: 101% (active)
outcome [5]: inactive
outcome [6]: inactive
outcome [7]: inactive
outcome [8]: inactive
